# Assay results as given in paper PMC5540273 (PLoS ONE, 2017).
# System: LYN
# Conditions: concentration: 1 μM, replicates: in singlicate; n = 1
# 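Further: KINOMEscan kinase panel screen.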
row,SMILES,%Inh
1,COC(=O)c1c(-c2ccccc2)c2cc(Br)ccc2c(=O)n1Cc1ccc(S(C)(=O)=O)cc1,14%
2,Cc1nnc(-c2ccc(C)c(-c3ccc(C(=O)O)cc3)c2)o1 [GW608005],0%
3,COc1cc2nccc(Nc3ccc(OCc4ccc(NC(C)=O)cc4)cc3)c2cc1OC.Cl [GW440135],23%
4,Cc1nc(N(C)[C@H]2CN(C(=O)CC#N)CC[C@H]2C)c2cc[nH]c2n1,0%
5,Nc1nc(N)c2nc(-c3ccccc3)[nH]c2n1 [SKF-12778],3%
6,Cl.c1ccc(Cn2cnc3cc(Nc4ncnc5ccccc45)ccc32)cc1 [GW272142],0%
7,COC(=O)c1c(-c2ccccc2)c2cc(Br)ccc2c(=O)n1Cc1ccc(NC(=O)CCC(=O)O)cc1,8%
8,O=C(Nc1ccc2c(c1)OCO2)NC1CCN(c2ccnc(NCc3ccc(F)cc3)n2)CC1 [GSK1379859],4%
9,Cc1ccccc1COc1cc(-n2cnc3cc(Cl)ccc32)sc1C(N)=O [GW813349],33%
10,Nc1n[nH]c2ncc(-c3ccccc3)cc12 [SB-517081],0%
11,COc1ccc(-c2coc3ccc(-c4nnc(SCc5cccc(C#N)c5)o4)cc23)cc1,0%
12,Cc1cccc(-c2nc(Nc3ccc4c(cnn4C)c3)c3ccccc3n2)n1 [GW876731],5%
13,CN(C)c1cc(-c2ccc3c(N)n[nH]c3c2)nc(N)n1 [GSK2219329],0%
14,COc1cc2ncn(-c3cc(OCCCc4ccccc4)c(C(N)=O)s3)c2cc1OC [GSK205189],0%
15,CCC(=O)c1c(-c2ccccc2)c2cc(Cl)ccc2c(=O)n1Cc1cc(S(C)(=O)=O)n(CCC(C)(C)O)n1,18%
16,COc1cccc(C2=C(Nc3cccc(C(=O)O)c3)C(=O)NC2=O)c1 [SB-390770],0%
17,CCc1nc(-c2cccc(C)c2)c(-c2ccncc2)s1,12%
18,CCC(=O)c1c(-c2ccccc2)c2cc(Cl)ccc2c(=O)n1Cc1cc(C(=O)NC2CC2)n(C)n1,0%

row,SMILES,%Inh
1,CCS(=O)(=O)c1ccc(OC)c(Nc2ncc(-c3ccc(F)cc3)o2)c1.Cl [GW591947],0%
2,COc1cccc(C2=C(N(C)c3ccccc3)C(=O)NC2=O)c1 [SB-334865],0%
3,CCCC(=O)Nc1n[nH]c2ncc(-c3cccc4ccccc34)cc12 [SB-642057],0%
4,C[C@@H]1CC[C@H](C(=O)NC2CCCCC2)CN1c1cc(-c2ccc3c(N)n[nH]c3c2)nc(N)n1 [GSK2291363],0%
5,COc1cc(Nc2nccc(N3CCC(NC(=O)C(C)c4ccc(Cl)cc4)C3)n2)cc(OC)c1OC (stereo not drawn) [GSK1379757],0%
6,O=C(Nc1n[nH]c2nc(-c3ccccc3)c(Cl)cc12)C1CC1 [SB-734909],0%
7,CN1C(=O)C(Nc2ccccc2)=C(c2ccccc2)C1=O [SB-300079],0%
8,CCn1c(-c2nonc2N)nc2ccccc21 [SB-693162/GW549034],0%
9,Nc1nc(-c2ccccc2F)c(-c2ccnc3ccccc23)s1 [GW560459],0%
10,Cc1ccc(Oc2ccc(Nc3ncnc4cc[nH]c34)cc2C)cn1,0%
11,O=C(NCc1cccs1)c1cc(C(=O)c2c(Cl)cccc2Cl)c[nH]1 [GW823670],1%
12,COc1ccc(-c2cc3c(C)nc(N)nc3n([C@H]3CC[C@H](O)CC3)c2=O)cn1,0%
13,COc1cc2ncn(-c3cc(OCc4ccncc4Br)c(C(N)=O)s3)c2cc1OC [GW854278],4%
14,Cc1cc(Nc2nc(-c3cccc(C)n3)nc3ccccc23)ccn1 [GW872411],0%
15,COc1ccc(CNC(=O)NC2CCN(c3ccnc(Nc4ccc(F)cc4)n3)C2)cc1 (stereo not drawn) [GSK1379706],0%
16,COc1cc(Nc2nccc(N3CCC(NC(=O)C4COc5ccccc5O4)C3)n2)cc(OC)c1OC (stereo not drawn) [GSK1379761],19%
17,COc1cccc(-n2cnc3c(N)ncnc32)c1 [SKF-97416],8%
18,CCC(=O)c1c(-c2ccccc2)c2cc(Cl)ccc2c(=O)n1Cc1cc(S(C)(=O)=O)n(CC(F)F)n1,0%
